According to ChEMBL document CHEMBL1961873, “Compounds: GSK PKIS; Assays: Nanosyn kinase panel” (2012):

Tests used:
[1] = molecular target: T1, Inhibitor of nuclear factor kappa-B kinase subunit epsilon (Homo sapiens) (UniProt Q14164); settings: at 1 µM;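 note: reported values are averaged percent inhibition figures against human IKKε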
T1 sequence (whole entry): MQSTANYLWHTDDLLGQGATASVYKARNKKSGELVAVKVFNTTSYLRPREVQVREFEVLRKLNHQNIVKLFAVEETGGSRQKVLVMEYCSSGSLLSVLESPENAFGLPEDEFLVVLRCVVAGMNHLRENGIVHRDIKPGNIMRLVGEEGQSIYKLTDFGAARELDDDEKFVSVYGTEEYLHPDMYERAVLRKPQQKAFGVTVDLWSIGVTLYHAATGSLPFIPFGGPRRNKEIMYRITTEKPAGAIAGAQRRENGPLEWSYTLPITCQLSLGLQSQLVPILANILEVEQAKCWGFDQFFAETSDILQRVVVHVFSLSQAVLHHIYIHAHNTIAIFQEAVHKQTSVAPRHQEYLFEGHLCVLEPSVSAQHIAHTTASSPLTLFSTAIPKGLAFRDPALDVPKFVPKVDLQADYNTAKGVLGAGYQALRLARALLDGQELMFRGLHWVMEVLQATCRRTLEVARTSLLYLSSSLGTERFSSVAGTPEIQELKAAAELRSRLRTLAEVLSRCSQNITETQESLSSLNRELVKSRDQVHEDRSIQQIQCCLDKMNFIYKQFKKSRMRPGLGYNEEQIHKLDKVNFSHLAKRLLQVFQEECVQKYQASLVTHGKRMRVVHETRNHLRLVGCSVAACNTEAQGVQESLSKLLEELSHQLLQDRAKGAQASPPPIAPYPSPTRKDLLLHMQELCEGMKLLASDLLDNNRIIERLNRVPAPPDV

[2] = molecular target: T2, Serine/threonine-protein kinase Nek1 (Homo sapiens) (UniProt Q96PY6); settings: at 0.1 µM
T2 sequence (whole entry): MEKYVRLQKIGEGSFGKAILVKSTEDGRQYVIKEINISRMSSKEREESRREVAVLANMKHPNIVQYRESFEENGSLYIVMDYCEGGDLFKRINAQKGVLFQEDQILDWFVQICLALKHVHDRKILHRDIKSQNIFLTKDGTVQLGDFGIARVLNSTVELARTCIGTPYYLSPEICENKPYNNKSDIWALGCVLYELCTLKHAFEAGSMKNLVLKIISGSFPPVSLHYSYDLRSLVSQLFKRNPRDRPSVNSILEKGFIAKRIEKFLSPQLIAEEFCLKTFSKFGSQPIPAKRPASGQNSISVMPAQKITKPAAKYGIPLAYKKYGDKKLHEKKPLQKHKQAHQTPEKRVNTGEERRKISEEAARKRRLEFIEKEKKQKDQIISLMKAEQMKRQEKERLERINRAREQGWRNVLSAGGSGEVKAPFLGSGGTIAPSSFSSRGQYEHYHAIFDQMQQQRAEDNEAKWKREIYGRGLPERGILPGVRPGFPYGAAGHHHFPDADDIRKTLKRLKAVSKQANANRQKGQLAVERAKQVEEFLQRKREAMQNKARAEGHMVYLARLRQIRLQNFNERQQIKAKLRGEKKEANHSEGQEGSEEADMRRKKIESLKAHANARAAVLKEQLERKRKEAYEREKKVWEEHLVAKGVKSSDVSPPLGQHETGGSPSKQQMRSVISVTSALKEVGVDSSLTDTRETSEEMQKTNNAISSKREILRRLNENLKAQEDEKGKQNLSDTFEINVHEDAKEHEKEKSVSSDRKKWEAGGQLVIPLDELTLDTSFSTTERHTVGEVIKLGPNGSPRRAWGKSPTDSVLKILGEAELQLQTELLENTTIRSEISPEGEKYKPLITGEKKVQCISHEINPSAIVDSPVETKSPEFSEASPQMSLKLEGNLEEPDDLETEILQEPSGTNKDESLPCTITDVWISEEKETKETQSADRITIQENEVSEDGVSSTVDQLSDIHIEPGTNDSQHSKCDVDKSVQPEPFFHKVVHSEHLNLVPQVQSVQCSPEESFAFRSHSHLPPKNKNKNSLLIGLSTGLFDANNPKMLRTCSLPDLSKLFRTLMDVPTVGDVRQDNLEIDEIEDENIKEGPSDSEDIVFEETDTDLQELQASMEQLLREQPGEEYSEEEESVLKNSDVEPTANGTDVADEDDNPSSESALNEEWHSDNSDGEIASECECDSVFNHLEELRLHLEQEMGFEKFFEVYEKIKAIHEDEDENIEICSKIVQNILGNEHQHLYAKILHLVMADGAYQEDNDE

[3] = molecular target: T2, Serine/threonine-protein kinase Nek1 (Homo sapiens); settings: at 1 µM
[4] = molecular target: T3, Serine/threonine-protein kinase Nek2 (Homo sapiens) (UniProt P51955); settings: at 0.1 µM
T3 sequence (whole entry): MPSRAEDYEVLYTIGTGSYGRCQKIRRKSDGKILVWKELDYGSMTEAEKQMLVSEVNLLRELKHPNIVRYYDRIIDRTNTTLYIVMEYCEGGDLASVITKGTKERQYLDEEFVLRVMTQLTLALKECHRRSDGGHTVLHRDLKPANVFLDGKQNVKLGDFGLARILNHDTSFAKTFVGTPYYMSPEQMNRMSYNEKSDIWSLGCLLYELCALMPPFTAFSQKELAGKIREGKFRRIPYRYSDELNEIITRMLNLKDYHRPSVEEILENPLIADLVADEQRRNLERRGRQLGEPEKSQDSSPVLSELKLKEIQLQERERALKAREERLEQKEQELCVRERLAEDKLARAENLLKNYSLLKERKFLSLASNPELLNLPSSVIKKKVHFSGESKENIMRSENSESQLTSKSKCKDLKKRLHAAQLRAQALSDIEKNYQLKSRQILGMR

[5] = molecular target: T3, Serine/threonine-protein kinase Nek2 (Homo sapiens); settings: at 1 µM
[6] = molecular target: Serine/threonine-protein kinase Nek6 (Homo sapiens) (UniProt Q9HC98); settings: at 0.1 µM
Serine/threonine-protein kinase Nek6 (Homo sapiens), sequence (Q9HC98 whole entry): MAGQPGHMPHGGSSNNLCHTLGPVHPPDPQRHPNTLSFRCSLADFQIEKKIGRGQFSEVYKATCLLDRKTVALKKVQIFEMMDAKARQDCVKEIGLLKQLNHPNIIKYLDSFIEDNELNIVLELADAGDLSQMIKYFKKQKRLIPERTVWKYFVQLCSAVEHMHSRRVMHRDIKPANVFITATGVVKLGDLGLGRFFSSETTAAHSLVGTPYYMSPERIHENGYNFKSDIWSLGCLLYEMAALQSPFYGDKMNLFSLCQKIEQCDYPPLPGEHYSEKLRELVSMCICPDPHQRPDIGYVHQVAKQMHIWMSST

[7] = molecular target: Serine/threonine-protein kinase Nek6 (Homo sapiens) (UniProt Q9HC98); settings: at 1 µM
[8] = molecular target: Serine/threonine-protein kinase Nek7 (Homo sapiens) (UniProt Q8TDX7); settings: at 0.1 µM
Serine/threonine-protein kinase Nek7 (Homo sapiens), sequence (Q8TDX7 whole entry, looked up): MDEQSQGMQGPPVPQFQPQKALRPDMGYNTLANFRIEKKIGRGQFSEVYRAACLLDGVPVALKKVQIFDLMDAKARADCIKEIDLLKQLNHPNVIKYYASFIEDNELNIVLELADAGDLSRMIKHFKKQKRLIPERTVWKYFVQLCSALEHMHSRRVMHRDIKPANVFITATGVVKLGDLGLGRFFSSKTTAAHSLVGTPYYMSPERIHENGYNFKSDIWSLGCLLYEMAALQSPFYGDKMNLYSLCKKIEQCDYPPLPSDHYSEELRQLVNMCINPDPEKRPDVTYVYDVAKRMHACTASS

[9] = molecular target: Serine/threonine-protein kinase Nek7 (Homo sapiens) (UniProt Q8TDX7); settings: at 1 µM
[10] = molecular target: T4, Serine/threonine-protein kinase Nek9 (Homo sapiens) (UniProt Q8TD19); settings: at 0.1 µM
T4 sequence (whole entry): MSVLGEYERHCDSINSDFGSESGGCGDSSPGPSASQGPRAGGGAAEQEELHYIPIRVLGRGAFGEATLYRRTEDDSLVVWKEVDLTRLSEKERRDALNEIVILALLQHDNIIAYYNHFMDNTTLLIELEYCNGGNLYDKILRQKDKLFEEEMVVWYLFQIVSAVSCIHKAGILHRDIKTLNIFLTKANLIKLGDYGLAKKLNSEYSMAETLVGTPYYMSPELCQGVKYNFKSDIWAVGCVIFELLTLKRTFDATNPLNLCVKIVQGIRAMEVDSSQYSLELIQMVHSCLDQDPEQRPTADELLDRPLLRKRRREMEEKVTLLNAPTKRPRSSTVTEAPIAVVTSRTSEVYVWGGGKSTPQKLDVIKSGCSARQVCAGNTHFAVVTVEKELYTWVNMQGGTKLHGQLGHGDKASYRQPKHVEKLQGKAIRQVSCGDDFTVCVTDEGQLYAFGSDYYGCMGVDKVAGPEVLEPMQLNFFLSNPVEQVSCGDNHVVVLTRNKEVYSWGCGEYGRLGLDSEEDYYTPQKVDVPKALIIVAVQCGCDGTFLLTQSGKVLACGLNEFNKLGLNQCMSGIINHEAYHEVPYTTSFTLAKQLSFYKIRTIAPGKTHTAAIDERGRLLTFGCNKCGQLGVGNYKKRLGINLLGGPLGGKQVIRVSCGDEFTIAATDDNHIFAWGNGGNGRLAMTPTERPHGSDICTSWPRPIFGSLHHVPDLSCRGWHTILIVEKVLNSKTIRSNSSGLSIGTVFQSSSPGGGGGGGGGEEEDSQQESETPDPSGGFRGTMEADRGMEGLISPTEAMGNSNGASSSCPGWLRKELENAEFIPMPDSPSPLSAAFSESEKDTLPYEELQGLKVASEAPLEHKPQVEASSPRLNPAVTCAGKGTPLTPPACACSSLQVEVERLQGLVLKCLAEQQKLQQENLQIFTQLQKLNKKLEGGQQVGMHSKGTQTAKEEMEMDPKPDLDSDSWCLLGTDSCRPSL

[11] = molecular target: T4, Serine/threonine-protein kinase Nek9 (Homo sapiens); settings: at 1 µM
[12] = molecular target: Serine/threonine-protein kinase PLK1 (Homo sapiens) (UniProt P53350); settings: at 0.1 µM
Serine/threonine-protein kinase PLK1 (Homo sapiens), sequence (P53350 whole entry): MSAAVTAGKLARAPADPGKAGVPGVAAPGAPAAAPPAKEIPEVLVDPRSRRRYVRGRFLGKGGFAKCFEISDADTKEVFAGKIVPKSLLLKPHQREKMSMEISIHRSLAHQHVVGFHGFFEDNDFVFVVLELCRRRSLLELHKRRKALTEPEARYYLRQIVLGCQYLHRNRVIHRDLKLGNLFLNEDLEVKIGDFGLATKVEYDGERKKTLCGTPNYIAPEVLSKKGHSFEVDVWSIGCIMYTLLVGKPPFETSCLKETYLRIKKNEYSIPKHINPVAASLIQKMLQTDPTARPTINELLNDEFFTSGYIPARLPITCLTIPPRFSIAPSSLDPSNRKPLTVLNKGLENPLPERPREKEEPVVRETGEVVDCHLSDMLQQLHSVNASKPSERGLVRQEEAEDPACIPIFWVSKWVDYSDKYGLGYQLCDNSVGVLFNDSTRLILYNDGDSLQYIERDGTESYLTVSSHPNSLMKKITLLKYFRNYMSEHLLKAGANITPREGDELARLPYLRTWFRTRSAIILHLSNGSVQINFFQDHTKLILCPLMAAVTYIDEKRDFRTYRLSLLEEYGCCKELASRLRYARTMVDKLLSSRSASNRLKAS

[13] = molecular target: Serine/threonine-protein kinase PLK1 (Homo sapiens) (UniProt P53350); settings: at 1 µM
[14] = molecular target: T5, Dual specificity protein kinase TTK (Homo sapiens) (UniProt P33981); settings: at 0.1 µM
T5 sequence (whole entry): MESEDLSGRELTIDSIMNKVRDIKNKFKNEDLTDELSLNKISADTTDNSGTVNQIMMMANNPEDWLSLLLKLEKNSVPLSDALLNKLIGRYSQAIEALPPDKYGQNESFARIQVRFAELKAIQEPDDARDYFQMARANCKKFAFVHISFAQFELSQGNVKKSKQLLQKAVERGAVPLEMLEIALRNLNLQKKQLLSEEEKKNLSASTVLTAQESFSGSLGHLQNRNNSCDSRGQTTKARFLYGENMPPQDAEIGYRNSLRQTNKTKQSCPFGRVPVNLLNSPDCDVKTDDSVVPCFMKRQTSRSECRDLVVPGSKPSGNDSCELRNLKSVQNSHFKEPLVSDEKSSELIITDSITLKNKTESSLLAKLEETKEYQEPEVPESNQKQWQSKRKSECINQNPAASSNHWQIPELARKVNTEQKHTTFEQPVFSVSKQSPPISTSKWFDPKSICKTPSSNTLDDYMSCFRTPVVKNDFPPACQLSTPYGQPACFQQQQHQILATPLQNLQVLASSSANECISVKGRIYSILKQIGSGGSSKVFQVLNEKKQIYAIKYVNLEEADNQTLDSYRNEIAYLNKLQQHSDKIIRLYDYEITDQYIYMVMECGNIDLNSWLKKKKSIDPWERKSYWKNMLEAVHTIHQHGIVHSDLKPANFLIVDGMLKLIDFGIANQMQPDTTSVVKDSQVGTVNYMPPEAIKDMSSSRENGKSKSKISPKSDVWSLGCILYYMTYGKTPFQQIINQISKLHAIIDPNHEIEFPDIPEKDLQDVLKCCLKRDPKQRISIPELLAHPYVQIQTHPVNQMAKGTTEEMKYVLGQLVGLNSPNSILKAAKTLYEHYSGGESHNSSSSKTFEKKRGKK

[15] = system: T6, Receptor-type tyrosine-protein kinase FLT3 (Homo sapiens), P36888 [D835Y]; settings: at 1 µM
T6 sequence (whole entry): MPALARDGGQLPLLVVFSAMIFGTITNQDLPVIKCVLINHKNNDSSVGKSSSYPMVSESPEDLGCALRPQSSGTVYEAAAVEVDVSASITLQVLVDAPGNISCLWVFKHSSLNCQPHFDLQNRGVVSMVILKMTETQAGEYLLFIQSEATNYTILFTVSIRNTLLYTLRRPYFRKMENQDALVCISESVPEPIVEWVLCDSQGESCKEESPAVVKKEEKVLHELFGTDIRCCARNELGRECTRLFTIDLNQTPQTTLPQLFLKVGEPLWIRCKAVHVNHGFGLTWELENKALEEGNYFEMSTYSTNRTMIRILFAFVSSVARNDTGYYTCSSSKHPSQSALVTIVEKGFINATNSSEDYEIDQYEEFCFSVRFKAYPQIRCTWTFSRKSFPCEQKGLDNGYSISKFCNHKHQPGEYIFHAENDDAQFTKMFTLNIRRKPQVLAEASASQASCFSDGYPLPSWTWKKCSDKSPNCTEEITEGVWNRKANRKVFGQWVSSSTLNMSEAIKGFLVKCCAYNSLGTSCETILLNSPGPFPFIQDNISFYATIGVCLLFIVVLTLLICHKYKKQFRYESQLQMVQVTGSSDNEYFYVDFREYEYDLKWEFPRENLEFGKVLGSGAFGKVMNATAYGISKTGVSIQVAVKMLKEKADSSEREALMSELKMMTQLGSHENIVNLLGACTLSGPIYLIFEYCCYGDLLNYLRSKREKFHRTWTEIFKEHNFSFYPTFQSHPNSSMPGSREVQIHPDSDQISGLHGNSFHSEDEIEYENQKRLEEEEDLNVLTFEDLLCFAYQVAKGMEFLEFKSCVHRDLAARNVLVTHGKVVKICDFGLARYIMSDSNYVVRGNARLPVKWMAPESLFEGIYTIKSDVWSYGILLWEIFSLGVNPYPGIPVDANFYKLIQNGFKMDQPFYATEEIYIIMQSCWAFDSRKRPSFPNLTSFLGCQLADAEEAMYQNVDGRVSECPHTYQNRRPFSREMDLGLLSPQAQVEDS

[16] = molecular target: Vascular endothelial growth factor receptor 3 (Homo sapiens) (UniProt P35916); settings: at 0.1 µM
Vascular endothelial growth factor receptor 3 (Homo sapiens), sequence (P35916 whole entry): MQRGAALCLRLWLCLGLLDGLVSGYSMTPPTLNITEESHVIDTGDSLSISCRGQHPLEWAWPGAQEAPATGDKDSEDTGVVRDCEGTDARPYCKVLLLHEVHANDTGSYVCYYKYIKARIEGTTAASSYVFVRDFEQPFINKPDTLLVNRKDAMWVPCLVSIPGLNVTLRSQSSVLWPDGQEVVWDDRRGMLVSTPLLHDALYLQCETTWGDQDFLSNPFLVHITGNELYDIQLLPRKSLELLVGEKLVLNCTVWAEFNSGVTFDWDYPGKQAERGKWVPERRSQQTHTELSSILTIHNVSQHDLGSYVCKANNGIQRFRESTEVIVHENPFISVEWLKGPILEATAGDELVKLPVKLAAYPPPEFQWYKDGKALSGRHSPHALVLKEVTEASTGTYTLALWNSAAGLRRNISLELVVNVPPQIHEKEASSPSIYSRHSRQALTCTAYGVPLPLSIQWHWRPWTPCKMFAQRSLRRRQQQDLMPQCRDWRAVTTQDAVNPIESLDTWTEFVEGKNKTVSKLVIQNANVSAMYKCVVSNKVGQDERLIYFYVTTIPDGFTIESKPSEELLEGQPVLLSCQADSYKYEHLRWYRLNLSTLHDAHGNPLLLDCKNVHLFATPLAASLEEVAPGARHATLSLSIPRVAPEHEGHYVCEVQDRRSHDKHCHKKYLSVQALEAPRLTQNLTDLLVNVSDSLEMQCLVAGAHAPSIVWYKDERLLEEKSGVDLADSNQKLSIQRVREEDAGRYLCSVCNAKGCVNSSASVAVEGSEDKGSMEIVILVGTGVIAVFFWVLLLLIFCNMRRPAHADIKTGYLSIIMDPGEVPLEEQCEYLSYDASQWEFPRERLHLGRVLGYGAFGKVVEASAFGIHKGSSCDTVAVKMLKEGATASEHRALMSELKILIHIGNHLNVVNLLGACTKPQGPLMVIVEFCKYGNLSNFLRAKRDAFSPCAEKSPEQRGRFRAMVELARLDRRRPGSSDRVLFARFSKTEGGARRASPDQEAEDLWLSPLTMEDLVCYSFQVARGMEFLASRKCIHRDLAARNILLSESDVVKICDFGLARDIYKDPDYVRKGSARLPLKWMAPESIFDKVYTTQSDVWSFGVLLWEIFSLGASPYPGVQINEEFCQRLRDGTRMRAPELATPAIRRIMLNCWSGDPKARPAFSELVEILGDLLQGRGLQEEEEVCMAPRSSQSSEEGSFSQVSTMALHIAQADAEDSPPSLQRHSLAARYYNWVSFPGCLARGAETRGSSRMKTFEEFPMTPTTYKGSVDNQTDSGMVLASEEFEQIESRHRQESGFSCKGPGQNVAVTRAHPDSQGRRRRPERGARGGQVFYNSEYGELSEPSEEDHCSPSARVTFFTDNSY

[17] = molecular target: Vascular endothelial growth factor receptor 3 (Homo sapiens) (UniProt P35916); settings: at 1 µM
[18] = molecular target: Macrophage colony-stimulating factor 1 receptor (Homo sapiens) (UniProt P07333); settings: at 0.1 µM
Macrophage colony-stimulating factor 1 receptor (Homo sapiens), sequence (P07333 whole entry): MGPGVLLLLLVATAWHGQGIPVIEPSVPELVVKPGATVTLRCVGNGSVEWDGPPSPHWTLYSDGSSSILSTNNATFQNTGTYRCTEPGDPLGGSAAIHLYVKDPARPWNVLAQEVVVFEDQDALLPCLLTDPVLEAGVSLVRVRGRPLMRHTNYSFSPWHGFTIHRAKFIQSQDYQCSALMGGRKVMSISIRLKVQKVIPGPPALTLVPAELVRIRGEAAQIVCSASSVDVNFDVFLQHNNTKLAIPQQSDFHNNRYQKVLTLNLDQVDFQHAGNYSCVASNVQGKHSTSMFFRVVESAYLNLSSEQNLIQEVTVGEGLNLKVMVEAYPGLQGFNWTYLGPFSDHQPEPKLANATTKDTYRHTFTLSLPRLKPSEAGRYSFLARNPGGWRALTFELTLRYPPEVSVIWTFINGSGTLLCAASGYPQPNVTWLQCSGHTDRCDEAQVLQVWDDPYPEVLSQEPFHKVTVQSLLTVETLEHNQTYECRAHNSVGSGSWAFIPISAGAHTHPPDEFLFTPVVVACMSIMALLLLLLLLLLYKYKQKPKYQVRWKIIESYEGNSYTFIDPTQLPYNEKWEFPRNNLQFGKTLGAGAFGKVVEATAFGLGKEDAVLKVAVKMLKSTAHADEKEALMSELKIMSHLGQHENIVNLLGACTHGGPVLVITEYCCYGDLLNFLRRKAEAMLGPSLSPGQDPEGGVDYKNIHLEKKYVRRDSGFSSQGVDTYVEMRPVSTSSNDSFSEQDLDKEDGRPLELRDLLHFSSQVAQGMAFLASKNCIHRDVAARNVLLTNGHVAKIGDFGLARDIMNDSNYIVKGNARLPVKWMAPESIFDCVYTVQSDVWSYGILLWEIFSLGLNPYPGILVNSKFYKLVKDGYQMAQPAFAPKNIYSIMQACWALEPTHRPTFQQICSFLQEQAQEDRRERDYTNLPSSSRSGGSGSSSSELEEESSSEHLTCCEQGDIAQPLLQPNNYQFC

[19] = molecular target: Macrophage colony-stimulating factor 1 receptor (Homo sapiens) (UniProt P07333); settings: at 1 µM
[20] = molecular target: Tyrosine-protein kinase Fyn (Homo sapiens) (UniProt P06241); settings: at 0.1 µM
Tyrosine-protein kinase Fyn (Homo sapiens), sequence (P06241 2-537 limits assumed): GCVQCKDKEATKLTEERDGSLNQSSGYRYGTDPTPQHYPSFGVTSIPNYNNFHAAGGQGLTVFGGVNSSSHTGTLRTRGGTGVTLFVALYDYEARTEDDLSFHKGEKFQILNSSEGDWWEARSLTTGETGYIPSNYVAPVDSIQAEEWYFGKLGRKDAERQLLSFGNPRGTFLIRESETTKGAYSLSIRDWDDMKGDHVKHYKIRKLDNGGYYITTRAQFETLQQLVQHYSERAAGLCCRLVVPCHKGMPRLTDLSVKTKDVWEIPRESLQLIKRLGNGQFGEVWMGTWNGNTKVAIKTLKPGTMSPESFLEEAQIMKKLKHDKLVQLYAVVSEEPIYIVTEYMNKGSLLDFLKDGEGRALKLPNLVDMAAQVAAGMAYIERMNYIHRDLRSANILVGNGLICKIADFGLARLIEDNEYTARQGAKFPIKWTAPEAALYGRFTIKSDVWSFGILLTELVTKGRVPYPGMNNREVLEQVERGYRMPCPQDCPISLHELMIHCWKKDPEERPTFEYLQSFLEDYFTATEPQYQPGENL

Compound	inhibition [1]	inhibition [2]	inhibition [3]	inhibition [4]	inhibition [5]	inhibition [6]	inhibition [7]	inhibition [8]	inhibition [9]	inhibition [10]	inhibition [11]	inhibition [12]	inhibition [13]	inhibition [14]	inhibition [15]	inhibition [16]	inhibition [17]	inhibition [18]	inhibition [19]	inhibition [20]
NS(=O)(=O)c1ccc(-c2cc3ccncc3cc2OCc2ccccc2)cc1	2.21%	2.31%	2.44%	3.99%	3.04%	3.18%	3.3%	5.28%	4.88%	9.27%	7.84%	2.8%	1.7%	9.2%	1.86%	-1.68%	1.58%	-0.56%	1.76%	1.04%
OCc1ccc(-c2nc(-c3ccccn3)c(-c3ccc4c(c3)OCO4)[nH]2)cc1	5.41%	2.17%	2.95%	5.76%	4.54%	2.18%	0.25%	3.26%	2.28%	5.12%	2.88%	3.56%	4.3%	7.41%	-0.9%	1.47%	-0.57%	3.57%	4.35%	2.25%
